Structures are written as SMILES. Records with an inconclusive call do not appear. Values without a mark were called inactive. The call rests on the fitted dose curve; in most records, active means well fitted inhibition curve with a large enough effect; inconclusive means small, poorly fitted or top-dose-only effect, or effect the other way; inactive means flat fitted curve, though single readings scatter.
On the % scale 0 is the no-effect control and ±100 the full control effect.

In this experiment the target is ATP-dependent 6-phosphofructokinase (Trypanosoma brucei brucei) (UniProt O15648). The experiment can be described thus: qHTS Assay to Find Inhibitors of T. brucei phosphofructokinase: hit validation (AID 492961). The following applies: T. brucei PFK, ADP-Glo luminescence; series mostly up to 51.4 µM; activity change, negative = inhibition: at the top concentration. In short, it runs like this: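 Luminescence from ADP-Glo reports ADP generated as T. brucei PFK (1.25 nM) phosphorylates 0.5 mM fructose-6-phosphate using 0.1 mM ATP. Reactions ran 45 min at room temperature, pH 8.0.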
ATP-dependent 6-phosphofructokinase (Trypanosoma brucei brucei), sequence (O15648 whole entry, looked up): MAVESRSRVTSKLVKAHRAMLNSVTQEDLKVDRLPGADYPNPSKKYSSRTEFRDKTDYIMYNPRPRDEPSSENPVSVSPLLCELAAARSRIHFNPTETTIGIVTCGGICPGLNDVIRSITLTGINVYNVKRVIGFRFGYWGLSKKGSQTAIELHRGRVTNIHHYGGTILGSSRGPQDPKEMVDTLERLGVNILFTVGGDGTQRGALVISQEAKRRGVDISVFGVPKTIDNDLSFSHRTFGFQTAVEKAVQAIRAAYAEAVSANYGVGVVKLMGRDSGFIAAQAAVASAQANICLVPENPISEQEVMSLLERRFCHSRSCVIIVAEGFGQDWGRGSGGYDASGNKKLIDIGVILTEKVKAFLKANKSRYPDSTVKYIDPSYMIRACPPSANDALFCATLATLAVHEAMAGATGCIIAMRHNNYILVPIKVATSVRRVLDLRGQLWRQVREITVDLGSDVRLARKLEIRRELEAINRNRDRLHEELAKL
With `CCCCCCCCCCCCCCCC(=O)O`, the “activity change, negative = inhibition” value was 2.16%.

With `CN(CCCN1c2ccccc2CCc2ccccc21)CC(=O)c1ccc(Cl)cc1`, the “activity change, negative = inhibition” value is -9.54%.

For the compound `CCC(CC)(CC(=O)Nc1cccc(/C=C/c2nc(C3CCC3)cs2)c1)C(=O)O`, the “activity change, negative = inhibition” value is 0.279%.

Consider `CC(=O)O[C@]1(C(C)=O)CC[C@H]2[C@@H]3C=C(Cl)C4=CC(=O)CC[C@]4(C)[C@H]3CC[C@@]21C`, for which the “activity change, negative = inhibition” value is 0.613%.

`CCCc1ncc(C[n+]2ccccc2C)c(N)n1`: the “activity change, negative = inhibition” value is -4.15% [at 24.3 µM].

Consider `CCCCC(CC)COC(=O)/C=C/c1ccc(OC)cc1` (configuration not stated), for which the “activity change, negative = inhibition” value is -5.2%.

In the case of `O=C(Nc1cccc(C2=NCCN2)c1)Nc1cccc(C2=NCCN2)c1`, the “activity change, negative = inhibition” value was -6.35%.

Turning to `CCN(CC)CCNC(=O)COc1ccc(OC)cc1`, the “activity change, negative = inhibition” value was 1.63%.

On to `C=C[C@@]1(C)CC(=O)[C@]2(O)[C@@]3(C)[C@@H](O)CCC(C)(C)[C@@H]3[C@H](O)[C@H](OC(C)=O)[C@@]2(C)O1`, for which the “activity change, negative = inhibition” value was 0.0934%.

Turning to `COc1ccc(/C=N/NC(=O)c2ccncc2)cc1OC`, the “activity change, negative = inhibition” value was -9.73%.

As to `CC(=O)Nc1ccc(OC(=O)c2ccccc2OC(C)=O)cc1`, the “activity change, negative = inhibition” value is -4.2%.

For the compound `CCOc1cc(OCC)c(C(=O)CCC(=O)O)cc1OCC`, the “activity change, negative = inhibition” value was -3.35%.

For `Cc1nc(-c2ccc(Cl)cc2)oc1COC(C)(C)C(=O)O`, the “activity change, negative = inhibition” value was -4.2%.

For the compound `CCCCNc1ccc(C(=O)OCCOCCOCCOCCOCCOCCOCCOCCOCCOC)cc1`, the “activity change, negative = inhibition” value was 1.75% [at 24.3 µM].

Regarding `CC(=O)Nc1ncc([N+](=O)[O-])s1`, the “activity change, negative = inhibition” value was -4.86%.

With `c1ccc(CC2=NCCN2)cc1`, the “activity change, negative = inhibition” value is 12.6% [at 24.3 µM].

On to `FC(F)(F)C(F)(F)C(F)(F)C(F)(F)C(F)(F)C(F)(F)C(F)(F)C(F)(F)Br`, for which the “activity change, negative = inhibition” value was 0.148%.

On to `CC(C)NCC(O)c1ccc2ccccc2c1` (configuration not stated), for which the “activity change, negative = inhibition” value is -4.27%.

Regarding `CNCCc1ccccn1`, the “activity change, negative = inhibition” value was 3.25% [at 24.3 µM].

As to `CC1(COc2ccc(CC3SC(=O)NC3=O)cc2)CCCCC1` (configuration not stated), the “activity change, negative = inhibition” value was 3.62%.

For `CCc1ccc(C(=O)C(C)CN2CCCCC2)cc1` (configuration not stated), the “activity change, negative = inhibition” value was 2.01%.

On to `Oc1ccccc1C=NCc1ccccc1`, for which the “activity change, negative = inhibition” value is -6%.

In the case of `Clc1cccc(C(c2ccc3nc[nH]c3c2)n2ccnc2)c1` (configuration not stated), the “activity change, negative = inhibition” value is 4.08%.

In the case of `Cc1c[nH]c2ccccc12`, the “activity change, negative = inhibition” value was -6.19%.

Consider `CC(=O)NC(=O)c1ccccc1O`, for which the “activity change, negative = inhibition” value was -5.13%.

In the case of `CCCCCCCCCCCCCC(=O)OC(C)C`, the “activity change, negative = inhibition” value is 2.38%.

Regarding `CN1CCN(c2cc3c(cc2F)c(=O)c(C(=O)O)cn3-c2ccc(F)cc2)CC1`, the “activity change, negative = inhibition” value was 4.2%.

For the compound `CC1CCc2c(N3CCC(O)CC3)c(F)cc3c(=O)c(C(=O)O)cn1c23` (configuration not stated), the “activity change, negative = inhibition” value was -2.63%.

Turning to `Cc1ccc2c(Br)cc(Br)c(O)c2n1`, the “activity change, negative = inhibition” value was 0%.

With `CCc1oc2ccccc2c1C(=O)c1cc(Br)c(O)c(Br)c1`, the “activity change, negative = inhibition” value is 5.1%.

On to `COc1ccc(C(=O)c2ccccc2O)c(O)c1`, for which the “activity change, negative = inhibition” value is -4.13% [at 24.3 µM].

In the case of `OC[C@H]1O[C@@H]2O[C@H]3[C@H](O)[C@@H](O)[C@@H](O[C@H]4[C@H](O)[C@@H](O)[C@@H](O[C@H]5[C@H](O)[C@@H](O)[C@@H](O[C@H]6[C@H](O)[C@@H](O)[C@@H](O[C@H]7[C@H](O)[C@@H](O)[C@@H](O[C@H]8[C@H](O)[C@@H](O)[C@@H](O[C@H]1[C@H](O)[C@H]2O)O[C@@H]8CO)O[C@@H]7CO)O[C@@H]6CO)O[C@@H]5CO)O[C@@H]4CO)O[C@@H]3CO`, the “activity change, negative = inhibition” value is 14.8%.

Regarding `NCCNc1cccc2ccccc12`, the “activity change, negative = inhibition” value was 7.75%.

As to `CCN(CC)CCOc1ccc2c(c1)C(=O)c1cc(OCCN(CC)CC)ccc1-2`, the “activity change, negative = inhibition” value was 2.35%.

On to `CCCCNC(=O)NS(=O)(=O)c1ccc(N)cc1`, for which the “activity change, negative = inhibition” value is -5.86%.

With `Cc1cc(-c2ccccc2)nnc1NCCN1CCOCC1`, the “activity change, negative = inhibition” value is -7.33%.

As for `CCCCC(CC)COC(=O)c1ccc(N(C)C)cc1` (configuration not stated), the “activity change, negative = inhibition” value is 7.17%.

Values taken from PubChem BioAssay (NCATS).
